Screening results (PubChem BioAssay)
Insulin prom up = insulin promoter activators in MIN6 cells, imaging, high-content screening, mouse beta cells; MIN6 insulin promoter-GFP reporter; stronger effect = higher value; 190,000 compounds, 0.3% hits; AID 1625, 2009; z-score at 5 µM;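 active = z-score above 3 at 5 µM with at least 500 cells counted in the well; inconclusive = wells under 500 cells, flagged as cytotoxic or low count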
Autophagy HCS = autophagy modulators in MEF cells, primary screen, imaging, high-content, MEF GFP-LC3; MEF GFP-LC3 puncta imaging; test concentration mostly 10 µM; calls only at 10 µM (by protocol); 190,000 compounds, 0.98% hits; AID 463193, 2010;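 active = percentage of spot-positive cells more than 3 SD above its plate mean, without a fluorescence outlier flag or 80% toxicity; inconclusive = no clear call, values can overlap the other calls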;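 note: spot-positive cell cutoff set from DMSO-treated cells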
PTEN del growth = growth suppression of PTEN-null HCT116, primary screen, cell-based, CellTiter-Glo | viability, % at 10 µM | 140,000 compounds, 1.2% hits | HCT116 PTEN-null viability, 60 h; stronger effect = lower value;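 active = viability at or below a set limit, 4 SD under the median of all tested compounds, cut at about 3.7% in these data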;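 note: PTEN knockout HCT116 line with beta catenin targeted HCT116 as companion control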
L major viab = Leishmania major promastigote growth inhibition, primary screen | Leishmania major promastigotes, resazurin fluorescence viability | inhibition, % at 10 µM | AID 1063, 2008 | 200,000 compounds, 9% hits; in the data active = inhibition above about 50%;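 note: promastigotes grown with compound for 44 hours at 28 °C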
INS promoter inh = inhibitors of insulin promoter-driven GFP, primary screen, imaging, TRM-6 cells (human fetal islet line), eGFP reporter, cell count; AID 1273, 2008; inhibition, % at 2 µM; 130,000 compounds, 0.9% hits; reporter expression induced with tamoxifen;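 active = inhibition above the mean plus 3 SD, with well images judged a real hit on visual review, cut at about 60% in these data, passing the limit was not always enough; inconclusive = inhibition over the cutoff but images rejected on review; inactive = inhibition not above the cutoff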
bCat KO growth = primary screen for growth suppressors in beta-catenin knockout HCT116 cells (colon tumor, human) | HCT116 beta-catenin knockout viability, CellTiter-Glo, 60 h; stronger effect = lower value | viability, % at 10 µM | 140,000 compounds, 1.5% hits;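 active = viability at or under a set limit, the compound median less 4 SD, cut at about 6% in these data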;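 note: 0% = Hyamine 1622 control at 20 µM and 100% = untreated cell control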
* = called active by the depositor; i = inactive; ? = inconclusive; / = no result shown; + = active, no number. In the library only some 9.6% were active in any assay of this set; here they are far more common.

SMILES	Insulin prom up	Autophagy HCS	PTEN del growth	L major viab	INS promoter inh	bCat KO growth
COc1ccc(/C=C(/C(=O)c2ccc(Cl)cc2Cl)n2cncn2)cc1	0.3	i	81.7	23.3	/	83.3
CCN(CC)S(=O)(=O)c1cccc(NC(=O)CNC2CCCCCC2)c1	0.02	/	/	/	/	/
Cn1c(=O)n(C)c2cc(/C=C3/SC(=O)N(CC(=O)N4CCOCC4)C3=O)ccc21	-0.36	i	85.9	9.6	-79.3	66.3
COC(=O)c1ccccc1-c1ccc(/C=N/NC(=O)c2cc3ccccc3o2)o1	0.06	i	90.4	6.0	/	99.0
COc1cc(/C=C(/C(=O)c2cccs2)c2nc3ccccc3[nH]2)cc(OC)c1O	/	+	2.5*	100.4*	-140.0	5.2*
O=C(NN1C(=O)c2ccccc2NC1c1ccc([N+](=O)[O-])o1)c1ccccc1 (configuration not stated)	/	i	/	86.4*	/	/
CC(C)OC(=O)c1cc(NC(=S)Nc2ccc([N+](=O)[O-])cc2)cc(C(=O)OC(C)C)c1	?	i	42.0	100.5*	/	52.0
CCOc1ccc(CN2CCN(CC(O)Cn3c4ccccc4c4ccccc43)CC2)cc1 (configuration not stated)	-1	+	1.6*	96.0*	-122.2	1.5*
CCCn1nnc(NC(=O)c2cccc(Cl)c2)n1	-0.33	i	88.0	-3.9	32.4	98.4
O=C(c1ccccc1)N1CCN(Cc2cccc(Oc3ccccc3)c2)CC1	0.34	i	84.4	-3.7	-5.9	82.9
CCOC(=O)Nc1c2ccccc2nc2ccccc12	0.35	/	/	/	/	/
CC(C)OC(=O)c1c(N)n(CCCN2CCOCC2)c2nc3ccccc3nc12	0.19	i	94.3	20.8	-8.5	91.0
c1ccc(Cn2nnnc2CN2CCN(Cc3ccc4c(c3)OCO4)CC2)cc1	-1.28	i	99.3	88.5*	/	93.9
CN(C1=C(N2CCCCC2)C(=O)c2ccccc2C1=O)c1ccccc1	-0.35	i	63.0	64.7*	31.4	69.1
CNS(=O)(=O)c1cnccc1N1CCN(c2cccc(C(F)(F)F)c2)CC1	1	i	60.0	99.5*	-52.6	58.7
CCOC(=O)C1(Cc2ccccc2)CCCN(CCCn2cccn2)C1 (configuration not stated)	/	i	/	90.6*	/	/
CC(=O)Nc1cccc(-c2cn3ccc(C)cc3n2)c1	/	i	/	1.8	33.3	/
CC(C)(C)[C@H]1C=C(C(=O)Nc2ccccc2)O[C@@H](OCc2ccc(CO)cc2)C1	-0.15	i	/	41.2	/	/
O=C(Nc1ccccc1Cl)OCc1cncs1	-1.24	i	/	0.1	66.7*	/
CC(=O)c1ccc(NC(=O)CSc2ccsc2[N+](=O)[O-])cc1	0	i	/	-2.5	-45.5	/
CC(NS(=O)(=O)c1ccc(CCC(=O)NCc2cccnc2)cc1)c1ccccc1 (configuration not stated)	-0.33	i	95.8	73.6*	-133.3	92.9
Nc1ccc(C(=O)Nc2nc3ccccc3s2)cc1	0.9	/	93.8	-1.2	/	94.5
CC(C)CSc1nnc2c(n1)[nH]c1ccccc12	-0.18	i	79.0	6.2	-23.3	88.0
O=C(CSc1ncc(-c2ccccc2)[nH]1)Nc1ccccc1F	-0.37	i	/	-1.9	-25.0	/
CC(C)c1ccc(NC(=O)N2CCc3ccccc3C2)cc1	-0.73	i	/	15.2	/	/
SMILES	Insulin prom up	Autophagy HCS	PTEN del growth	L major viab	INS promoter inh	bCat KO growth
Cc1nn(-c2ccccn2)c2c1C(=O)CC(C)(C)C2Br (configuration not stated)	-0.16	/	/	/	/	/
O=C(CN1C(=O)/C(=C2\SC(=S)N(C3CCS(=O)(=O)C3)C2=O)c2ccccc21)Nc1ccccc1 (configuration not stated)	-0.05	i	42.6	91.3*	/	50.6
Cc1ccc(O)c(C(=O)c2cc(C#N)c(=O)n(-c3c(C)n(C)n(-c4ccccc4)c3=O)c2)c1	0.52	i	85.5	-3.2	-31.4	105.0
CCOC(=O)c1nc(Nc2cc(C)cc(C)c2)c2ccccc2n1	-0.57	i	/	51.9*	52.6	/
COc1ccc(-c2nc(-c3ccccc3)c(-c3cccs3)[nH]2)cc1OC	0.3	i	81.8	66.2*	20.6	87.1
COc1ccc(C2CC(c3cccs3)=Nc3ccccc3S2)cc1 (configuration not stated)	/	i	24.5	64.3*	12.5	26.4
CCCn1nc2cc(C(=O)NCc3ccc(C)cc3)ccc2c1OCC	0.13	i	99.4	-4.3	/	78.6
COC(=O)c1ccc(OCCN2CCCCCC2)cc1	0.42	i	/	87.7*	-23.8	/
FC(F)(F)c1nnc2c(Sc3ccccc3)nc3ccccc3n12	-0.79	i	10.1	1.6	24.2	7.3
CN(C)CCNc1nc2sc3c(c2c(=O)n1-c1ccccc1)CCCCC3	0.73	/	/	/	/	/
CCc1nnc(NS(=O)(=O)c2ccc(N/C=C\C(=O)c3ccc4ccccc4c3)cc2)s1	-0.32	i	84.6	53.9*	-10.5	90.2
CCOC(=O)C1(Cc2ccc(Cl)cc2)CCN(Cc2nccn2CC)CC1	-2.22	i	/	79.2*	/	/
CC1CCCCN1C(=S)Nc1ccc2nc3n(c(=O)c2c1)CCCCC3 (configuration not stated)	-0.18	i	90.4	58.7*	-20.0	79.8
CC(C)OP(=O)(Nc1cccc2ccccc12)OC(C)C	-0.08	i	93.9	1.1	-71.4	88.2
CC1=CC2=NC(=O)/C(=C\c3ccc(-c4cccc(Cl)c4)o3)C(=N)N2O1	0.26	+	91.9	58.1*	-33.3	102.8
N#C/C(=C\c1ccc(-c2cccc([N+](=O)[O-])c2)o1)C(=O)N1CCOCC1	-0.07	i	/	5.8	-7.1	/
CCOP(=O)(OCC)C(NC(=O)Nc1ccccc1)C(N)=O (configuration not stated)	-0.26	i	100.1	-3.9	-1.6	93.7
Cc1c(NS(=O)(=O)c2ccc3c(c2)Cc2ccccc2-3)c(=O)n(-c2ccccc2)n1C	-0.3	i	/	-4.0	/	/
O=C(COC(=O)c1cnc(Cl)c(Cl)c1)NCc1ccc2c(c1)OCO2	0.35	i	106.6	-6.0	13.3	89.9
CC1=Nc2nc(N3CCCCC3)c(C#N)c3c4c(nc(c23)N1)N(c1ccc(C(C)C)cc1)C(=O)C4	-0.27	i	84.2	58.7*	4.0	71.2
C=CCNC(=O)c1ccc(C2SCC(=O)N2Cc2ccco2)cc1 (configuration not stated)	0.35	i	/	2.9	23.1	/
CCOC(=O)c1c(NC(=O)C2=C(C)NC(=S)NC2c2ccc(F)cc2F)sc(C)c1C (configuration not stated)	-0.55	i	31.6	27.2	-62.5	39.5
OC(COC(c1ccccc1)c1ccccc1)CN1CCCCC1 (configuration not stated)	/	i	91.8	99.2*	-50.0	87.4
Cc1cc(F)ccc1N1CCC(N2CCN(C(C)C)C(CCO)C2)CC1 (configuration not stated)	-1.52	i	/	98.2*	/	/
O=C1CSC(c2ccc([N+](=O)[O-])cc2)N1CCN1CCCCC1 (configuration not stated)	-0.09	i	/	85.9*	31.2	/
